# Screens deposited in PubChem by National Center for Advancing Translational Sciences (NCATS).
# HCV inh: inhibitors of hepatitis C virus infection | hit rate 3.4% among 340,000 | Huh7.5.1 HCVcc-Cre infection, luciferase reporter, 44 h | Potency, µM (titrated, usually from 41.8 µM), for the others: top-dose activity change, negative = inhibition, most hits filed as inhibitors; active = well fitted inhibition curve with a large enough effect; inconclusive = small, poorly fitted or top-dose-only effect, or another doubt; inactive = no such curve, though single readings can be large or run the other way
#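 Antiviral activity was scored by luciferase reporter output from cells infected with HCVcc-Cre (~0.5 moi) in presence of compound, 44 h infection period, cells seeded 1,000/well 4 h prior.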
# FMDV antiviral: antivirals against foot and mouth disease virus; FMDV antiviral cell-based qHTS; Potency, µM (top dose mostly 57.9 µM), for the others: at the top dose activity change, negative = inhibition, hits mostly inhibitors; hit rate 1.2% among 410,000; AID 1159524; calls by dose curve; tested in HEK293T cells; note: read-out not given here; nearly all actives have a fitted effect of over 45% in size
# Lassa entry inh: Lassa virus entry inhibition. Potency, µM (highest dose often 37.9 µM), without a hit: top-dose activity change, negative = inhibition, hits mostly inhibitors. hit rate 1.2% among 300,000. AID 540256. Lassa virus pseudotype entry inhibition, cell reporter; calls by dose curve; tested in HEK293 cells; note: nearly all actives have a fitted effect of over 50% in size
# Vaccinia mCherry: inhibitors of vaccinia virus infection (mCherry reporter signal); AID 720579; Vaccinia virus mCherry reporter infection, fluorescence; hit rate 0.63% among 310,000; Potency, µM (titrated, usually from 36.5 µM), for the others: at the highest dose activity change, negative = inhibition, usual class: inhibitors; calls by dose curve; tested in A549 cells; note: nearly all actives have a fitted effect of over 35% in size
# MARV entry inh: Marburg virus entry inhibition | Marburg virus pseudotyped entry inhibition, cell reporter | Potency, µM (titrated, usually from 37.8 µM), inactives show top-dose activity change, negative = inhibition, most hits filed as inhibitors | hit rate 1.8% among 300,000 | AID 540276; calls by dose curve; tested in HEK293 cells
# Vaccinia Venus: vaccinia inhibition (Venus reporter) | Vaccinia virus Venus reporter expression, fluorescence | Potency, µM (highest dose often 36.5 µM), for inactives: top-dose activity change, negative = inhibition, usual class: inhibitors | hit rate 0.46% among 330,000; calls by dose curve; tested in A549 cells; note: nearly all actives have a fitted effect of over 30% in size
# * hit, by the source's call; i = inactive; ? = inconclusive; nt = not tested or not shown; [ ] = remark or other dose. Only some compounds are listed: those with a hit (about 5.3% of all), similar ones and a draw of the others. % is set by controls: 0 for no effect and ±100 for the full control effect; potency is the fitted concentration of half-maximal effect.
SMILES,HCV inh,FMDV antiviral,Lassa entry inh,Vaccinia mCherry,MARV entry inh,Vaccinia Venus
Cc1ccc(NC2=Nc3ccccc3CC2)cc1,-14%,-41%,?,nt,7.9µM*,-18%
O=C(NN=Cc1cc([N+](=O)[O-])ccc1O)c1cccc2ccccc12,?,-4%,7.1µM*,?,10µM*,?
O=[N+]([O-])c1cc(C(F)(F)F)ccc1Sc1nccn1Cc1ccccc1,19%,-16%,-1%,-23%,-4%[46.1 µM],-16%
CCCOc1ccc(C(F)(F)F)cc1NC(=O)c1cc(C)on1,-10%,-15%,nt,nt,nt,nt
O=C(NCCN1CCOCC1)c1cnn2c(-c3ccccc3)cc(-c3ccccc3)nc12,11µM*,-14%,-30%,nt,-29%,nt
CCCCCCc1ccc(N2C[C@H](CCCCC)[C@@H](CC(=O)NCc3ccc(OC)cc3)C2=O)cc1,12%,-17%,nt,-8%,nt,?
CCOc1c2ccc(C(=O)NCCCCc3ccccc3)cc2nn1CC,3.5µM*,-14%,nt,i,nt,-16%
CCCOC(=O)c1ccc(Oc2c(-c3ccc(O)cc3O)n[nH]c2C)cc1,?,-8%,?,nt,-10%,?
S=C1Nc2ccccc2CS1,nt,-4%,nt,-5%,nt,-8%
CCOc1ccc(CNC(=O)c2ccc(Sc3ccc(Cl)cc3)c(NC(C)=O)c2)cc1OC,13µM*,?,?,-11%,?,-14%
C#CCCCO/N=C1\C[C@@H](O)[C@@H](O)[C@@H]2[C@@H]3C(=O)N(c4ccc(F)cc4F)C(=O)[C@@H]3CC[C@H]12,nt,nt,nt,nt,-6%[14.2 µM],nt
C[C@H]1COC2=C1C(=O)C(=O)c1c2ccc2c1CCCC2(C)C,?,-23%,nt,11µM*,nt,11µM*
C[N+]1(CC(=O)c2c3ccccc3cc3ccccc23)CCOCC1,nt,nt,nt,13%,nt,-7%
COC(=O)CSc1nnc([C@H](Cc2ccccc2)NC(=O)OC(C)(C)C)o1,15%,0%,5%,nt,0%,-2%
CC(=O)CC1OC(=O)C(Br)=C1NCc1ccccc1 (configuration not stated),?,nt,?,i,18µM*,-8%
CCCOc1cc(NCc2ccccc2)c2ncn(C(C)C)c2c1,?,-18%,nt,?,nt,?
O=C(c1ccc(Cl)cc1)N1CCN(c2ccnc3cc(Cl)ccc23)CC1,?,28µM*,?,?,?,-29%
CCC(C)n1c(SCC(=O)Nc2cc(C)on2)nc2ccccc2c1=O (configuration not stated),?,-23%,-12%,i,4µM*,?
CCOc1ccc(NC(=O)C2Cc3ccccc3N2C(=O)c2ccccc2)cc1 (configuration not stated),nt,-29%,-19%[46.1 µM],-11%,nt,-2%
COC1CC2C=C(C)C=CC=CC(=O)NC(c3ccccc3)CC=CCCC(O)CC(=O)C2=C1O (configuration not stated),nt,2.5µM*,nt,7.1µM*,nt,2.8µM*
O=C(Nc1cc(Sc2ccccn2)cc([N+](=O)[O-])c1)c1ccc(Cl)cc1,10µM*,28µM*,?,nt,?,10µM*
COc1cc(OC)c(N(C)C(=O)c2cc3c(s2)-c2ccccc2S(=O)(=O)C3)cc1Cl,22µM*,0%,nt,i,nt,-9%
Cc1c([N+](=O)[O-])cnc(Sc2ccccc2)c1[N+](=O)[O-],?,22µM*,nt,nt,nt,nt
Cc1c(C(=O)Nc2nc(-c3ccccn3)cs2)oc2ccccc12,2.8µM*,1%,nt,nt,nt,nt
COC(=O)/C(C)=C\CC12OC(C)(C)C3CC(C=C4C(=O)c5c(OC)c6c(c(CC=C(C)C)c5OC431)OC(C)(CCC=C(C)C)C=C6)C2=O (configuration not stated),nt,32µM*,nt,13µM*,nt,?
SMILES,HCV inh,FMDV antiviral,Lassa entry inh,Vaccinia mCherry,MARV entry inh,Vaccinia Venus
CCOc1ccc(CCNC(=O)[C@@H](O)c2ccccc2)cc1,nt,nt,nt,nt,14%,nt
CCOc1ccccc1NC(=O)c1nc(S(=O)(=O)Cc2ccccc2F)ncc1Cl,nt,nt,nt,21%,nt,-8%
CC(=O)n1c(Cl)c(NC(=O)CCl)c2ccccc21,14µM*,32µM*,?,10µM*,?,?
CCOC(=O)c1c(S(=O)(=O)N2CCN(c3ccc(C(C)=O)cc3)CC2)c(C)n(C)c1C,4%,26%,nt,nt,nt,nt
Cc1nn(Cc2ccccc2)c(Cl)c1C(=O)NC1CCCc2ccccc21 (configuration not stated),35µM*,?,?,nt,?,nt
Cc1ccc(C(=O)N(CCCN(C)C)c2nc3ccc(Cl)cc3s2)cc1C,?,?,?,25%,8.9µM*,-22%
COc1ccc(CCNC(=O)C(=O)NCC2OCCN2S(=O)(=O)c2ccccc2)cc1OC (configuration not stated),-11%,-21%,nt,-14%,nt,-19%
Cn1ccsc1=NC(=O)c1ccc(S(C)(=O)=O)c([N+](=O)[O-])c1,10µM*,?,?,i,?,-12%
Cc1csc(NC(=O)c2cccc(S(=O)(=O)N3CCCCC3)c2)n1,-1%,-27%,-30%,-28%,-52%,-19%
COc1ccccc1Nc1c2c(nc3ccc(NC(=O)/C=C/c4cccc(OC)c4OC)cc13)CCCC2,nt,-27%,-20%[46.1 µM],?,?,?
Cc1ncc(CO)c(/C=N/NC(=O)c2ccc(O)cc2)c1O,-15%,-29%,14%,-17%,27%,-2%
CCOc1ccc(S(=O)(=O)NCCC(=O)N2CCN(c3ccccc3O)CC2)cc1,-27%,-22%,-18%,-17%,-15%,?
Cc1cc(N/N=C/c2ccccc2)nc(NCc2ccccc2)n1,6.3µM*,-7%,?,10µM*,?,?
Cc1ccc(-c2cc(-c3ccccc3)c(C#N)c(Br)n2)cc1,22%,-9%,17%,-15%,?,-4%
COC(=O)[C@]1(C)CCC[C@@]2(C)C3CC[C@@]4(C)C[C@]3(CCC21)CC(=O)N4 (some centres not stated),23%,?,nt,i,nt,-24%
CC1(C)CC[C@]2(C(=O)O)CC[C@]3(C)C(=CC[C@@H]4[C@@]5(C)CC[C@H](O[C@@H]6O[C@H](C(=O)O)[C@@H](O)[C@H](O[C@@H]7OC[C@H](O)[C@H](O)[C@H]7O)[C@H]6O)C(C)(C)[C@@H]5CC[C@]43C)[C@@H]2C1,11µM*,-66%,nt,?,nt,7.9µM*
COc1ccc(-c2cc(C)no2)cc1S(=O)(=O)Nc1ccccc1,?,23%,nt,-9%[7.34 µM],nt,-2%[7.34 µM]
COc1ccc(/C=C2\SC(=O)N(CCC(=O)Nc3ccccc3)C2=O)cc1OC,6%,?,-2%,-14%,40%,-2%
COc1ccc(C)cc1NC(=O)Nc1cccc(C(=O)O)c1,22%,-10%,?,i,?,-8%
COc1ccc2c(c1)CCc1cnc(-n3ncc(C(=O)N(C)CC4CCCN(C)C4)c3C)nc1-2 (configuration not stated),nt,-6%,nt,-8%,nt,-8%
COc1cc2c(NC3CCN(C(C)C)CC3)nc(N3CCCN(C)CC3)nc2cc1OCCCN(C)C,nt,nt,nt,?,nt,0.25µM*
